DAX1 inh-1: blocks DAX1 repression of SF-1 activated StAR promoter | HEK293T StAR-luciferase reporter, SF-1/DAX-1 repression relief | actives 1.1% (n = 370,000) | inhibition, % at 6.8 µM;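 active means inhibition above the mean over all tested compounds plus 3 SD, cut at about 3.6% in these data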;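 further: higher inhibition means more luminescence from relief of DAX-1 repression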
hgDAF-12 ag: activates the H. glycines DAF-12 receptor ligand-binding domain | HEK293 GAL4-hgDAF12 UAS-luciferase reporter, agonist luminescence; normalized to butyrate control | activation, % at 6.8 µM | actives 1.8% (n = 370,000);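 active means activation above a cutoff set at the mean of all screened compounds plus 3 SD, cut at about 10% in these data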
hcDAF12 agonist: activates DAF-12 receptor from parasite H. contortus; AID 652067; HEK293 hcDAF-12 lit1-tk-luc reporter, luminescence; 0% DMSO, 100% Δ7-dafachronic acid; activation, % at 6.8 µM; actives 1.4% (n = 370,000);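 active means activation above the mean of all tested compounds plus 3 SD, cut at about 5.5% in these data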
ssDAF-12 act: S. stercoralis DAF-12 activation, primary screen; activation, % at 6.8 µM; HEK293 ssDAF-12/GRIP1 lit1-tk-luc reporter, luminescence; % of 3 µM dafachronic acid response; actives 1% (n = 370,000);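 active means activation above the mean over all tested compounds plus 3 SD, cut at about 0.9% in these data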
DAX1 inh-2: NR0B1 (DAX1) inhibition; HEK293 Gal4-DAX1 luciferase reporter, luminescence; AID 504766; inhibition, % at 6.75 µM; P51843; actives 0.99% (n = 340,000);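 active means inhibition above the mean over all tested compounds plus 3 SD, cut at about 4.2% in these data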;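 further: inhibition shows as a rise in luminescence from relieved DAX1 repression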
Target sequence (P51843 207-470 limits assumed): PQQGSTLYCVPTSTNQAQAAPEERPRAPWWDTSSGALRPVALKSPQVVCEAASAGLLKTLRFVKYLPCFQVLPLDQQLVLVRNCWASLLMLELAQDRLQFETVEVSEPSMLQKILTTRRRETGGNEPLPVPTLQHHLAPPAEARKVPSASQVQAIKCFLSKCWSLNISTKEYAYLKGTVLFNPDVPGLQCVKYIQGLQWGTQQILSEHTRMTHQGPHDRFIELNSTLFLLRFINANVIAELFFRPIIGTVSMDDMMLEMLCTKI
A number is an active result; - = inactive; . = no result given. Compounds with a hit are over-represented: about 4.1% of the library has one in this group of screens.

SMILES	DAX1 inh-1	hgDAF-12 ag	hcDAF12 agonist	ssDAF-12 act	DAX1 inh-2
O=C(CCC(=O)c1cccs1)c1cccs1	-	12	-	-	-
O=C(N/N=C/c1ccccc1C(F)(F)F)c1ccc(O)cc1	-	-	-	-	5.0
O=C(Nc1nc2ncccn2c1-c1ccc(F)cc1)c1ccc(F)cc1	-	-	-	-	.
CN(C)CCCNC(=O)CC1C[C@H](C(=O)N2CCOCC2)[C@@]2(CCC3CCCC3)c3[nH]c4ccccc4c3CCN2C1=O (stereo partly specified)	3.7	-	-	-	4.3
CCC1(CC)NC(=O)N(CC(=O)N2CCc3ccccc32)C1=O	-	-	-	-	-
CC(C)C(=O)NC(=S)Nc1sc2c(c1C(N)=O)CCCC2	-	11	-	-	-
COC(=O)[C@]12C[C@H](CC(=O)NCCCN3CCCC3=O)C(=O)N(Cc3cccc4ccccc34)C1=C[C@H](C(C)(C)C)O[C@@H]2C	-	-	-	-	.
CCCOC1CCCN(C(=O)CCc2nnc(Cc3cccc(C)c3)o2)C1 (stereo unspecified)	-	11	-	-	-
C=C(C)CSc1nc2ncccc2[nH]1	-	-	-	-	-
C#CCNC(=O)C[C@H]1C(=O)N(CCCOC)C2=CCCC[C@@]21C(=O)OCC	-	-	-	-	.
O=S(=O)(c1ccc(F)cc1)N1CCN=C1SCc1cccnc1	-	-	-	-	7.1
CCOc1cc(/C=C2\CCCC(C(=O)C(F)(F)F)=C2O)ccc1O	3.7	-	-	-	-
CCN(CC)C(=O)CC[C@H]1CC[C@]2(CCCN(C(=O)C(C)(C)C)C2)O1	-	-	-	-	.
CCOC(=O)[C@]12CCCCC/C=C\1N(CCc1ccc(Cl)cc1)C(=O)[C@H]2CC(=O)NCCCN1CCCC1=O	-	-	-	-	.
CC(C)(C)S(=O)(=O)c1cnc2c(-c3ccsc3)cnn2c1N	-	-	-	-	-
Nc1nc(SCC(=O)Nc2ccc([N+](=O)[O-])cc2)[nH]c(=O)c1NC(=O)c1ccc(Br)o1	-	-	-	-	-
CCCNC(=O)COC(=O)c1c2c(nc3ccccc13)CCC2	-	-	-	-	-
COc1cc(/C=C/c2ccc3cccc(O)c3n2)cc(Br)c1OC	-	12	-	-	-
COc1ccccc1C(=O)NCC(=O)OCc1csc(-c2ccccc2)n1	-	-	5.7	-	-
Cc1ccc(NC(=S)N(CCN(C)C)Cc2cc3cccc(C)c3[nH]c2=O)cc1	-	-	-	1.7	-
CCCC[C@H]1C2CC(OC(=O)Nc3cccc(C(F)(F)F)c3)C(C2)[C@H]2CCCCN21 (stereo partly specified)	-	-	-	-	.
CN(C)c1ccc(C=C2SC(=S)NC2=O)cc1	-	-	-	-	-
COC(=O)[C@@H](C)NC(=O)c1ccc2oc(CCc3ccccc3)nc2c1	-	11.2	-	-	-
COC(=O)[C@]12C[C@H](CC(=O)NCc3ccc(C)o3)C(=O)N(CCC3=CCCCC3)C1=C[C@H](C(C)C)O[C@@H]2C1CC1	-	-	-	2.1	.
CCc1ccccc1NNC(=O)c1cc(C)on1	-	-	-	-	-
SMILES	DAX1 inh-1	hgDAF-12 ag	hcDAF12 agonist	ssDAF-12 act	DAX1 inh-2
Cc1ccccc1CN1CCCCC(NC(=O)c2ccc(F)cc2F)C1=O (stereo unspecified)	-	-	-	-	.
Cn1cc(CC(=O)NCc2ccc(F)cc2)c2ccccc21	-	-	-	-	-
CC(OC(=O)c1cccnc1Cl)C(=O)Nc1ccc(S(N)(=O)=O)cc1 (stereo unspecified)	-	-	-	-	6.2
CCc1cc(C(=O)Nc2ccc(S(=O)(=O)NC3=NCCCCC3)cc2)sc1C	-	-	-	-	-
CC(=O)N1CCc2cc(Br)cc(S(=O)(=O)NCCCN(C)Cc3ccccc3)c21	-	-	-	-	-
CCc1ccc2nc(NC(=O)c3ccc(N4C(=O)CCC4=O)cc3)sc2c1	-	-	-	-	4.4
CCc1cc(C(=O)Nc2nc(-c3ccccn3)cs2)sc1C	-	-	-	-	6.7
O=C(CNCc1ccco1)Nc1cccc(S(=O)(=O)N2CCCCC2)c1	-	-	-	-	-
C/C(Cc1ccccc1)=N/NC(=O)CNC(=O)C(c1ccccc1)c1ccccc1	-	-	6.0	-	-
Cc1cc(C)cc(N=C2NC(=O)/C(=C/c3cccs3)S2)c1	-	-	-	-	-
C/C(=N\NC(=S)NCC(C)(C)C)c1cc(F)cc(F)c1O	-	-	-	-	4.7
O=C(O)c1cc(Br)ccn1	-	-	-	-	-
CCOC(=O)CC[C@@]1(C(=O)OCC)C[C@@H](CC(=O)NCCCOC)C(=O)N2CCCC=C21	-	-	-	1.6	.
CC(C)c1ccc(/C=C/C2=NNC(=O)CC2)cc1	-	10.7	-	-	-
Cc1ccc(N=CC=C2OC(C)(C)C(C)(C)O2)cc1	-	-	5.7	-	-
COCC(C)N=C1NN=C(c2c[nH]c3ccccc23)CS1 (stereo unspecified)	-	-	6.2	-	-
CC1(C)CC(=O)/C(=N/Nc2ccc(Cl)cc2)CO1	-	11.0	-	-	4.5
CC(=O)c1ccc(NC(=O)Nc2cccnc2)cc1	4.1	-	-	-	-
O=C1Nc2ccc(Br)cc2C1(O)c1ccccc1 (stereo unspecified)	-	-	-	-	-
CCC(=O)N1CCc2cc(Br)c(S(=O)(=O)NCCCN(C)Cc3ccccc3)cc21	-	-	-	-	.
C=CCOc1ccc(/C=C/C(C)=N\O)cc1	3.9	-	-	-	-
Cc1ccsc1C(=O)NNC(=S)NC1CCCCC1	4.1	-	-	-	-
Cc1cccc(NC(=O)NCCN2C(=O)C3C4C=CC(C4)C3C2=O)c1 (stereo unspecified)	-	10.6	-	-	-
CSc1nc2ccc(NC(=O)CS(=O)(=O)c3ccccc3)cc2s1	-	10.5	-	-	-
COc1cccc(S(=O)(=O)N(C)C[C@H]2Oc3ncc(Br)cc3C(=O)N([C@H](C)CO)C[C@H]2C)c1	-	-	-	-	-
Cc1cc(O)cc(=O)n1-c1cccc(C(F)(F)F)c1	-	-	-	-	.
O=c1[nH]c2c(cnn2-c2ccc(Cl)cc2)c(=O)n1-c1cccc(Cl)c1	-	-	-	-	-

Screening results (PubChem)
